Data on 31 compounds can be found in PubChem BioAssay (NCI).

Compounds without any hit were thinned out: in the full panel of roughly 83,000, 20% have a hit.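 96-well plates, one dose, 48 hours. Percent growth reported; active if below 10.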 Activity calls are given as the source filed them.

One experiment concerns SNB-19 CNS. Kind of experiment: NCI-60 one-dose screen, 48 h (100 = growth as untreated, 0 = no growth, -100 = all killed). To be noted: 10 µM unless noted.
As to `COc1cnc2c(c1)C(=O)c1c-2n(CCCNC2=NCCS2)c(=O)c2cc(F)ccc12`, the growth was 54.6% (inactive).

As to `Cc1onc(-c2ccccc2Cl)c1C(=O)N[C@@H]1C(=O)N2[C@@H]1SC(C)(C)[C@@H]2C(=O)O`, the growth is 105% (inactive). On to `C[C@H]1O[C@@H](O[C@H]2[C@@H](O)C[C@H](O[C@H]3[C@@H](O)C[C@H](O[C@H]4CC[C@]5(C)C6C[C@@H](O)[C@]7(C)[C@@H](C8=CC(=O)OC8)CC[C@]7(O)C6CC[C@@H]5C4)O[C@@H]3C)O[C@@H]2C)C[C@H](O)[C@@H]1O` (stereo partly specified), for which the growth was -100% (active). Consider `CC1CN(/N=C/c2ccc([N+](=O)[O-])o2)C(=N)O1` (stereo unspecified), for which the growth was 99.7% (inactive). Same read-out and setting: then `O=C1NCCc2c1noc2-c1ccccc1`, with 105% (inactive); and `CC(=O)c1ccccc1NC(=O)C(C)(c1ccccc1)c1ccccc1`, with 97.1% (inactive); and `Cc1n(Cc2ccc3ccccc3c2)c2ccccc2[n+]1Cc1ccc2ccccc2c1`, with -91.7% (active).

A further experiment concerns U251 CNS. The experiment is described as above. To be noted: 10 µM unless noted.
As to `COc1ccc2c(c1)C(=Nc1cc(OC)c(OC)c(OC)c1)C(=O)N2`, the growth was 93% (inactive). On to `COc1cnc2c(c1)C(=O)c1c-2n(CCCn2ccnc2)c(=O)c2cc(F)ccc12`, for which the growth is -27.1% (active). `C[C@]12CCC(=O)C=C1CCC1C2[C@@H](O)C[C@@]2(C)C1CC[C@]2(O)C(=O)COC(=O)CCC(=O)O` (stereo partly specified): the growth is 105% (inactive).

`C[C@@H]1[C@H]2[C@H](C=C3[C@@H]4CC[C@H]5Cc6nc7c(nc6C[C@]5(C)[C@H]4C[C@@H](O)[C@@]32C)C[C@@H]2CC[C@H]3C4=C[C@@H]5O[C@@]6(CC[C@](C)(CO)O6)[C@@H](C)[C@@]5(O)[C@@]4(C)[C@H](O)C[C@@H]3[C@@]2(C)C7)O[C@]12CCC(C)(C)O2`: the growth is 7.53% (active). On the same count and under the same terms, then `CCOC(=O)/C=C1/SC(=Nc2ccc(C#N)cc2)N(Cc2ccco2)C1=O`, with 59.8% (inactive); and `C[C@H](C(=O)N[C@@H](Cc1ccc(-c2ccccc2)cc1)C(=O)NC1CC(C)(C)NC(C)(C)C1)c1ccc(-c2ccccc2)c(F)c1`, with -71% (active); and `Nc1ccccc1C#Cc1ccccc1C#Cc1ccc(OCCCCCCOc2ccc(C#Cc3ccccc3C#Cc3ccccc3N)cc2)cc1`, with 100% (inactive).

For the compound `CCSc1nc(-c2ccco2)n2nc(-c3ccco3)cc2n1`, the growth was 96.8% (inactive). In the case of `CN(C)c1ccc(-c2nc3ncc(Br)cc3o2)cc1`, the growth was 100% (inactive). Still for that read-out and setting: then `CN1CCN(c2nc3scc(-c4ccccc4)c3c(=O)[nH]2)CC1`, with 99.4% (inactive); and `CC(=O)OC1Oc2cc(C)c(C)cc2-c2oc(=O)c(-c3ccccc3)cc21` (stereo unspecified), with 13.2% (inactive).

With `N#CC(C#N)C(C#N)C#N`, the growth was 93.6% (inactive). Same read-out and setting: then `CCOC(=O)c1sc(NC(=O)COc2cccc(/C=C3\CCc4cc(OC)ccc4C3=O)c2)nc1C`, with 41.1% (inactive); and `COc1cnc2c(c1)C(=O)c1c-2n(CCCN2CCOCC2)c(=O)c2cc(F)ccc12`, with -27.7% (active); and `CCN1CC2=C(Nc3nc(SC)[nH]c(=O)c3C2c2cc(OC)c(OC)c(OC)c2)/C(=C/c2cc(OC)c(OC)c(OC)c2)C1` (stereo unspecified), with 83.8% (inactive). Regarding `CCOC(=O)CCC(=O)O[C@H]1[C@H](O[C@@H]2[C@@H](C)[C@H](O[C@H]3C[C@@](C)(OC)[C@@H](O)[C@H](C)O3)[C@@H](C)C(=O)O[C@H](CC)[C@@](C)(O)[C@H](O)[C@@H](C)C(=O)[C@H](C)C[C@@]2(C)O)O[C@H](C)C[C@@H]1N(C)C`, the growth was 101% (inactive). The same measure, in the same setting: then `CNCCCn1c2c(c3ccc(F)cc3c1=O)C(=O)c1cc(OC)cnc1-2`, with -25.8% (active). On the same count and under the same terms, then `NC(=NCCCCCCN=C(N)/N=C(\N)Nc1ccc(Cl)cc1)/N=C(\N)Nc1ccc(Cl)cc1`, with -5.76% (active); and `O=C1CSC(c2ccccc2Cl)N1c1nnc(Cn2nnc3ccccc32)o1` (stereo unspecified), with 77.6% (inactive). Consider `O=C(O)CCC(=O)OC[C@@H](NC(=O)C(Cl)Cl)[C@H](O)c1ccc([N+](=O)[O-])cc1`, for which the growth is 99.3% (inactive). On to `COc1ccc(-c2cc(-c3nnc(SCC(=O)Nc4ccc(C(C)=O)cc4)n3-c3ccccc3)c3ccccc3n2)cc1OC`, for which the growth was 101% (inactive). Same read-out and setting: then `C[C@H](C(=O)N[C@@H](Cc1ccc(-c2ccccc2)cc1)C(=O)NC1CC(C)(C)N(C)C(C)(C)C1)c1ccc(-c2ccccc2)c(F)c1`, with -74.7% (active); and `O=C(O)C1C(c2ccccc2)c2ccccc2C(O)C1CO` (stereo unspecified), with 105% (inactive); and `CSc1nc(Nc2ccc(S(=O)(=O)Nc3ccon3)cc2)c(C#N)c(-c2ccc(Cl)cc2)n1`, with 88.2% (inactive).
